Experimental data: PubChem BioAssay (EPA / NIEHS)
Several values for one entry are separate records, joined by “and”; a condition that tells them apart may be missing. Equal entries are not always repeated. Records with an inconclusive call do not appear. Activity calls are given as the source filed them. The calls were made as follows, unless noted: active = hit-call score of the fitted dose curve at least 0.9, where 1 is the maximum; inconclusive = response in the unintended direction; inactive = score below 0.9.

Columns and labels:
[1] = ATG_Oct_MLP_CIS: Attagene CIS-FACTORIAL HepG2 Assay for human Octamer-Binding Transcription Factor (Oct) (AID 2282993; active = hit-call score of the fitted dose curve at least 0.9, where 1 is the maximum; inactive = score below 0.9); settings: HepG2 Attagene cis-factorial Oct reporter, mRNA; actives raise or lower the signal
Summary of the method: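 Multiplexed cis-reporter assay in human liver HepG2 cells, 24 h incubation. Reporter RNA amplified and labelled, then resolved by capillary electrophoresis; DMSO serves as negative control and baseline.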

[2] = target: human Peroxisome Proliferator-activated Receptor alpha (PPARa), PPARA (gene 5465) (UniProt Q07869); test: ATG_PPARa_TRANS: Attagene TRANS-FACTORIAL HepG2 Assay for human Peroxisome Proliferator-activated Receptor alpha (PPARa) (AID 2283001);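 as to AC50: potency for gain of reporter signal over DMSO so agonist or activator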
Summary of the method: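 Reporter transcripts from GAL4-UAS units in transfected HepG2 were quantified 24 h after dosing. Detection used reverse transcription, PCR, fluorescent primer extension and capillary electrophoresis, with DMSO as baseline.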

[3] = target: human Peroxisome Proliferator-activated Receptor delta (PPARd), PPARD (gene 5467) (UniProt Q03181); test: ATG_PPARd_TRANS: Attagene TRANS-FACTORIAL HepG2 Assay for human Peroxisome Proliferator-activated Receptor delta (PPARd) (AID 2283002)
Summary of the method: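 Cell-based TRANS reporter: HepG2, transient MRTU transfection, 24 h exposure. Readout = reporter mRNA (RT-PCR/CE, 6-FAM). Gain-of-signal fit vs DMSO control.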

[4] = target: Peroxisome proliferator-activated receptor gamma (Homo sapiens) (UniProt P37231); test: ATG_PPARg_TRANS: Attagene TRANS-FACTORIAL HepG2 Assay for human Peroxisome Proliferator-activated Receptor-gamma (PPARg) (AID 2283007)
Summary of the method: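 Read-out: reporter mRNA induction, detected by fluorescence after RT-PCR and capillary electrophoresis. Transiently transfected human HepG2 liver cells carrying a chimeric NR-Gal4 construct were dosed for 24 h; activity was fitted upward relative to DMSO.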

[5] = target: human Thyroid Receptor alpha (THRa1), THRA (gene 7067) (UniProt P10827); test: ATG_THRa1_TRANS: Attagene TRANS-FACTORIAL HepG2 Assay for human Thyroid Receptor alpha (THRa1) (AID 2283014)
Summary of the method: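 HepG2 cells transiently transfected with chimeric NR-Gal4 and GAL4-UAS reporter units, dosed 24 h. Reporter mRNA quantified by RT-PCR, fluorescent labeling, HpaI digestion and capillary electrophoresis; gain-of-signal fit versus DMSO.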

[6] = target: human Retinoic Acid Receptor beta (RARb), RARB (gene 5915) (UniProt P10826); test: ATG_RARb_TRANS: Attagene TRANS-FACTORIAL HepG2 Assay for human Retinoic Acid Receptor beta (AID 2283004)
Summary of the method: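 HepG2 cells were transiently transfected with GAL4-UAS reporter units that report activity of exogenous chimeric NR-Gal4 proteins, then exposed to compound for 24 h. Reporter mRNA was quantified by RT-PCR with capillary electrophoresis fluorescence, as gain of signal over DMSO.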

[7] = target: Retinoic acid receptor alpha (Homo sapiens) (UniProt P10276); test: ATG_RARa_TRANS: Attagene TRANS-FACTORIAL HepG2 Assay for human Retinoic Acid Receptor alpha (RARa) (AID 2283005)
Summary of the method: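 Reporter transcripts, measured by RT-PCR with fluorescent labeling and capillary electrophoresis after 24 h dosing, reflect activity of an exogenous human RARa–GAL4 fusion in transiently transfected HepG2. Fitted for increase relative to DMSO.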

[8] = target: Nuclear receptor subfamily 1 group I member 2 (Homo sapiens) (UniProt O75469); test: ATG_PXR_TRANS: Attagene TRANS-FACTORIAL HepG2 Assay for human Pregnane X Receptor (PXR) (AID 2283008)
Summary of the method: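 Fluorescence intensity of FAM-labelled, HpaI-digested reporter amplicons, separated by capillary electrophoresis, quantifies induction. HepG2 cells with PXR-Gal4 trans-reporter system were exposed 24 h; DMSO defines baseline.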

[9] = target: human Retinoic Acid Receptor gamma (RARg), RARG (gene 5916) (UniProt P13631); test: ATG_RARg_TRANS: Attagene TRANS-FACTORIAL HepG2 Assay for human Retinoic Acid Receptor gamma (RARg) (AID 2283009)
Summary of the method: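 HepG2 cells transiently transfected with multiplexed reporter units expressing chimeric RARg-GAL4 and GAL4-UAS-driven reporters; 24 h compound exposure. Reporter mRNA quantified by RT-PCR with fluorescent labelling and capillary electrophoresis; gain-of-signal fitted relative to DMSO baseline.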

[10] = target: human RAR-related Orphan Receptor beta (RORb), RORB (gene 6096) (UniProt Q92753); test: ATG_RORb_TRANS: Attagene TRANS-FACTORIAL HepG2 Assay for human RAR-related Orphan Receptor beta (RORb) (AID 2283010)
Summary of the method: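 HepG2 cells were transiently transfected with multiplexed GAL4-UAS reporter units expressing chimeric nuclear receptor–GAL4 proteins, then dosed for 24 h. Reporter mRNA was quantified by RT-PCR with fluorescent labelling and capillary electrophoresis; gain of signal was fitted relative to DMSO.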

[11] = target: human RAR-related Orphan Receptor gamma (RORg), RORC (gene 6097) (UniProt P51449); test: ATG_RORg_TRANS: Attagene TRANS-FACTORIAL HepG2 Assay for human RAR-related Orphan Receptor gamma (RORg) (AID 2283011)
Summary of the method: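 HepG2 cells transiently transfected with GAL4-UAS reporter units and chimeric RORg-Gal4 construct; after 24 h chemical exposure, reporter mRNA measured by RT-PCR with fluorescent capillary electrophoresis, gain of signal fitted against DMSO.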

[12] = target: Retinoic acid receptor RXR-alpha (Homo sapiens) (UniProt P19793); test: ATG_RXRa_TRANS: Attagene TRANS-FACTORIAL HepG2 Assay for human Retinoid X Receptor alpha (RXRa) (AID 2283012)
Summary of the method: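 HepG2 cells transiently transfected with multiplexed GAL4-UAS reporter units and chimeric NR-GAL4 fusions, dosed 24 h. Reporter mRNA measured by RT-PCR, FAM labelling, HpaI digestion and capillary electrophoresis; gain-of-signal fitted relative to DMSO baseline.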

[13] = BSK_3C_TissueFactor: BioMAP Diversity Plus: 3C Assay for Tissue Factor Biomarker Activity (AID 2282997; active = hit-call score of the fitted dose curve at least 0.9, where 1 is the maximum; inactive = score below 0.9); settings: BioMAP 3C HUVEC, tissue factor biomarker readout; actives raise or lower the signal
Summary of the method: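 HUVEC were treated 24 h, then surface tissue factor measured by ELISA and fitted bidirectionally against DMSO. Parallel SRB total-protein staining assessed overt cytotoxicity at the same time point.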

[14] = BSK_3C_uPAR: BioMAP Diversity Plus: 3C Assay for Urokinase-type plasminogen activator receptor (uPAR) Biomarker Activity (AID 2282998; active = hit-call score of the fitted dose curve at least 0.9, where 1 is the maximum; inactive = score below 0.9); settings: BioMAP 3C HUVEC, uPAR biomarker ELISA; actives raise or lower the signal
Summary of the method: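 Dose primary human umbilical vein endothelial cells, incubate 24 h, measure cell-surface uPAR by ELISA, then fit the signal in both directions against the DMSO negative control.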

[15] = BSK_3C_VCAM1: BioMAP Diversity Plus: 3C Assay for Vascular cell adhesion molecule 1 (VCAM1) Biomarker Activity (AID 2282999; active = hit-call score of the fitted dose curve at least 0.9, where 1 is the maximum; inactive = score below 0.9); settings: BioMAP 3C HUVEC, VCAM1 ELISA, cytokine-stimulated; actives raise or lower the signal
Summary of the method: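 Endothelial cells from human umbilical vein are treated with test chemical. At 24 h, VCAM-1 is measured by ELISA, and responses in either direction are fitted relative to DMSO.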

[16] = BSK_4H_Eotaxin3: BioMAP Diversity Plus: 4H Assay for Eotaxin 3 Biomarker Activity (AID 2283000; active = hit-call score of the fitted dose curve at least 0.9, where 1 is the maximum; inactive = score below 0.9); settings: primary human endothelial cells (HUVEC); actives raise or lower the signal
Summary of the method: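 Eotaxin-3 (CCL26) levels were measured by ELISA in HUVEC primary cultures 24 h post-dosing. Gain or loss of signal was fitted in both directions, with DMSO serving as baseline and negative control.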

[17] = read-out: Intercellular Adhesion Molecule 1 (ICAM1), ICAM1 (gene 3383); test: BSK_3C_ICAM1: BioMAP Diversity Plus: 3C Assay for Intercellular Adhesion Molecule 1 (ICAM1) Biomarker Activity (AID 2283003; active = hit-call score of the fitted dose curve at least 0.9, where 1 is the maximum; inactive = score below 0.9); settings: primary human endothelial cells (HUVEC); actives raise or lower the signal
Summary of the method: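 Primary human umbilical vein endothelial cells in the BioMAP 3C system were exposed to chemicals for 24 h, then ICAM-1 was quantified by ELISA. Activity was fitted bidirectionally against the DMSO negative control baseline.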

[18] = BSK_3C_Proliferation: Cell Proliferation Assessment in the BioMAP Diversity Plus: 3C Assay (AID 2283006; active = hit-call score of the fitted dose curve at least 0.9, where 1 is the maximum; inactive = score below 0.9); settings: primary human endothelial cells (HUVEC)
Summary of the method: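 Human umbilical vein endothelial cells were grown sub-confluent and exposed to chemical for 48 h, then fixed with 10% TCA and stained with 0.1% sulforhodamine B; absorbance at 560 nm gave relative cell number, fitted bidirectionally against DMSO baseline.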

[19] = target: human Retinoid X Receptor beta (RXRb), RXRB (gene 6257) (UniProt P28702); test: ATG_RXRb_TRANS: Attagene TRANS-FACTORIAL HepG2 Assay for human Retinoid X Receptor beta (RXRb) (AID 2283013)
Summary of the method: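 HepG2 cells transiently transfected with multiplexed reporter units driven by GAL4-UAS and exogenous chimeric NR-Gal4 proteins; treated 24 h. Reporter mRNA measured by RT-PCR, 6-FAM labelling and capillary electrophoresis; gain-of-signal fitted versus DMSO baseline.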

Measured: AC50

human Peroxisome Proliferator-activated Receptor alpha (PPARa), PPARA (gene 5465), sequence (Q07869 whole entry, looked up, the tested form may be a part): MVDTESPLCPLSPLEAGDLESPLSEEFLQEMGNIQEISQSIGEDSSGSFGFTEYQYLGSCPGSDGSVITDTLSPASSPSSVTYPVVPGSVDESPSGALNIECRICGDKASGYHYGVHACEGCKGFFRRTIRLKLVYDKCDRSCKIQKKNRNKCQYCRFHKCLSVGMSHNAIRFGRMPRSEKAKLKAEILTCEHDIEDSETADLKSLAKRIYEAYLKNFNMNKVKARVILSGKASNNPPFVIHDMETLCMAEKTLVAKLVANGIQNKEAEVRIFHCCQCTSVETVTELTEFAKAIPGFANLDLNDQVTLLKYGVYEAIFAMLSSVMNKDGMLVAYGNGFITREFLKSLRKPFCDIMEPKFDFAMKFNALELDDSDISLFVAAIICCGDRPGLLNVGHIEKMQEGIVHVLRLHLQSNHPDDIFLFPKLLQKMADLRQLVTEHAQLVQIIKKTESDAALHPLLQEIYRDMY
Retinoic acid receptor RXR-alpha (Homo sapiens), sequence (P19793 whole entry, looked up, the tested form may be a part): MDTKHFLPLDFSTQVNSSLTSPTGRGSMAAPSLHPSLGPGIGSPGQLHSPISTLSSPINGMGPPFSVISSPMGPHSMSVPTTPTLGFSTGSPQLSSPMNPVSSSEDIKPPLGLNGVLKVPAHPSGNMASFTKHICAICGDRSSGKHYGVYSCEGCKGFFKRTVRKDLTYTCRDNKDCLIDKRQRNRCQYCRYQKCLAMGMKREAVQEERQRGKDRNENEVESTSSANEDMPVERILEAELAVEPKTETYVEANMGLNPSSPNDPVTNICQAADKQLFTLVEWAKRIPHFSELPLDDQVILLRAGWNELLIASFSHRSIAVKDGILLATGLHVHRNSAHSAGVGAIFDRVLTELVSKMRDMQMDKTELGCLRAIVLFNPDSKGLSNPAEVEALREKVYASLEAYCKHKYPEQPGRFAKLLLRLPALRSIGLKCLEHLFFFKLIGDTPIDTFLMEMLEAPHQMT
human RAR-related Orphan Receptor gamma (RORg), RORC (gene 6097), sequence (P51449 whole entry, looked up, the tested form may be a part): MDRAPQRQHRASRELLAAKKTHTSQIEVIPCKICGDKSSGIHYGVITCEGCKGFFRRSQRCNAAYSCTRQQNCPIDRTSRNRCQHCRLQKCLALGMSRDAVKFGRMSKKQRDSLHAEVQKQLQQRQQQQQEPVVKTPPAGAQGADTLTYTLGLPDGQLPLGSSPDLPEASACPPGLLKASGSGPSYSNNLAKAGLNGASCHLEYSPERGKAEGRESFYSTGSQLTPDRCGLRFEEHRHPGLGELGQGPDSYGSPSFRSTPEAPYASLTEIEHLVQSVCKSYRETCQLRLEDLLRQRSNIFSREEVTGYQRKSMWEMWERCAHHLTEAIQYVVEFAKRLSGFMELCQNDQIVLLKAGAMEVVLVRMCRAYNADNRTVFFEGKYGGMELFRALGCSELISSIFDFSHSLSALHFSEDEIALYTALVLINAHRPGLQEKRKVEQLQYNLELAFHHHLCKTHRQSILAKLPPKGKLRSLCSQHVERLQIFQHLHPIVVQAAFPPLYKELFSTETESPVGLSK
human Retinoic Acid Receptor beta (RARb), RARB (gene 5915), sequence (P10826 whole entry, looked up, the tested form may be a part): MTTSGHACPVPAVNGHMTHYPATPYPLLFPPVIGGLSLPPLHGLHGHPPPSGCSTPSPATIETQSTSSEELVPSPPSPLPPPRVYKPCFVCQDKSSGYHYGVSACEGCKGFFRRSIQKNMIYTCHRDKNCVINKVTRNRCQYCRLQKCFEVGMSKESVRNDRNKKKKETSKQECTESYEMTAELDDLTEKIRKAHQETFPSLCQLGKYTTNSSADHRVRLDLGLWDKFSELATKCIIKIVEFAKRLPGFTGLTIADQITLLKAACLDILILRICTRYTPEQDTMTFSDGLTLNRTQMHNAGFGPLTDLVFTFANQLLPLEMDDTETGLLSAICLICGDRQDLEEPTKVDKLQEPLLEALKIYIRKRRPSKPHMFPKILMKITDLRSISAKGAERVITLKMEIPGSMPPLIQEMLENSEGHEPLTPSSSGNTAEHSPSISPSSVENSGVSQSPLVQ
human Thyroid Receptor alpha (THRa1), THRA (gene 7067), sequence (P10827 whole entry, looked up, the tested form may be a part): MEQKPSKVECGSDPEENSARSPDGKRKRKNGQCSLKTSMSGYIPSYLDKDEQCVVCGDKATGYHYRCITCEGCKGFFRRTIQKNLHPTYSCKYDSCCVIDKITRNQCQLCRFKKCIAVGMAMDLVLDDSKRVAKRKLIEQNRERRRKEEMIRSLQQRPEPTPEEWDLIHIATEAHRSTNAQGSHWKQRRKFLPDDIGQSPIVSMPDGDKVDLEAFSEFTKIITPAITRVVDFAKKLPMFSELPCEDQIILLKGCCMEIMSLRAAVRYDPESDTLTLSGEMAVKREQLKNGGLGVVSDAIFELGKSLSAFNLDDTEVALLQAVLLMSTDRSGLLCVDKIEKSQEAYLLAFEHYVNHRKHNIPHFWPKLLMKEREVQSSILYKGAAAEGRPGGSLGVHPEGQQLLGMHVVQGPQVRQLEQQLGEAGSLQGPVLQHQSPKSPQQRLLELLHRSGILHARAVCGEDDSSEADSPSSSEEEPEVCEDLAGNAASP
Retinoic acid receptor alpha (Homo sapiens), sequence (P10276 whole entry, looked up, the tested form may be a part): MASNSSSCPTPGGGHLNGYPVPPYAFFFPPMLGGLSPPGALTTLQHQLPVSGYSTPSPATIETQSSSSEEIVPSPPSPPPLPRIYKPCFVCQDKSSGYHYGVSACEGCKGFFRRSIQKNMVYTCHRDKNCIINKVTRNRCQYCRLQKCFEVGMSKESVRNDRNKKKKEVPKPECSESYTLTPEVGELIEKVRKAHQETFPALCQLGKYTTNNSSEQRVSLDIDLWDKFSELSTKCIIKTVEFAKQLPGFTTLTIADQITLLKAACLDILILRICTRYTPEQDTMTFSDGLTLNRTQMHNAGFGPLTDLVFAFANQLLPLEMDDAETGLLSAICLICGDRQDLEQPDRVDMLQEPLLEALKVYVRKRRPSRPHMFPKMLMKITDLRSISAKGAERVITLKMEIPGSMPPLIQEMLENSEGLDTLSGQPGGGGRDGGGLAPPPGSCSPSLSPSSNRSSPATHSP
Nuclear receptor subfamily 1 group I member 2 (Homo sapiens), sequence (O75469 whole entry, looked up, the tested form may be a part): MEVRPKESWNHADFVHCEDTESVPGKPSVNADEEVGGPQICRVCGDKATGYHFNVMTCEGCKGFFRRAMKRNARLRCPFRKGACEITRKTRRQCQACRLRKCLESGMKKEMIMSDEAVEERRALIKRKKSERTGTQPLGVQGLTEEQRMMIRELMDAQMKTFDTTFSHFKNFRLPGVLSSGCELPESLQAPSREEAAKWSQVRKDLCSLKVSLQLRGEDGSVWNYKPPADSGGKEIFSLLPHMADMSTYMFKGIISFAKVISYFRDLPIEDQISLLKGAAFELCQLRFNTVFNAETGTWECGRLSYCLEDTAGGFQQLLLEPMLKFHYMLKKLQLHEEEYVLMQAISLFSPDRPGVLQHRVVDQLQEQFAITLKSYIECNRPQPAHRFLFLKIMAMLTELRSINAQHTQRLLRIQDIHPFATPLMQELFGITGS
human RAR-related Orphan Receptor beta (RORb), RORB (gene 6096), sequence (Q92753 whole entry, looked up, the tested form may be a part): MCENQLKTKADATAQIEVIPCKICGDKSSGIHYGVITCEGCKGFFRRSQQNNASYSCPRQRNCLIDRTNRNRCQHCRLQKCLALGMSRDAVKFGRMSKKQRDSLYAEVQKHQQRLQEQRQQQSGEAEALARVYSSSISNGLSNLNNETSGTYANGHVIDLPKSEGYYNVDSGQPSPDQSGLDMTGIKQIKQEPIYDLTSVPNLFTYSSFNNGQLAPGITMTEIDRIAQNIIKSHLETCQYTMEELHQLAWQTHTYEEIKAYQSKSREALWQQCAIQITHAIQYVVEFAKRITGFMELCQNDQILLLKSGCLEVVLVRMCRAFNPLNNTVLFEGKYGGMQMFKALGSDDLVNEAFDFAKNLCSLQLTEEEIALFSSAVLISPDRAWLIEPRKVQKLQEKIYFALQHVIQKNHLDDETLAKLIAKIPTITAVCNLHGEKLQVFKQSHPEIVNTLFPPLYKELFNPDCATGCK
human Retinoic Acid Receptor gamma (RARg), RARG (gene 5916), sequence (P13631 whole entry, looked up, the tested form may be a part): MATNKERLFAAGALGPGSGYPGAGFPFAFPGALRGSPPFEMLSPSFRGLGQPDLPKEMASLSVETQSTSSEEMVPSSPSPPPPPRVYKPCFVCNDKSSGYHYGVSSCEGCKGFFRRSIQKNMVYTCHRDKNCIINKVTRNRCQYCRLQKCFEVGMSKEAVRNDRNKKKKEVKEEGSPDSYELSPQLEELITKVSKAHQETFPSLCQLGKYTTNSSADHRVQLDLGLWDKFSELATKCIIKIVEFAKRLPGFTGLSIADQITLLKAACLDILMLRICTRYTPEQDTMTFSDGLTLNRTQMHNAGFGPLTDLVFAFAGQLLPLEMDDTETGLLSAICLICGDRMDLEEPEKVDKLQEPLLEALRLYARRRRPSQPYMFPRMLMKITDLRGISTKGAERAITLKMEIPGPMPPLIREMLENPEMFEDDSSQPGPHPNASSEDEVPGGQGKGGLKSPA
Peroxisome proliferator-activated receptor gamma (Homo sapiens), sequence (P37231 whole entry, looked up, the tested form may be a part): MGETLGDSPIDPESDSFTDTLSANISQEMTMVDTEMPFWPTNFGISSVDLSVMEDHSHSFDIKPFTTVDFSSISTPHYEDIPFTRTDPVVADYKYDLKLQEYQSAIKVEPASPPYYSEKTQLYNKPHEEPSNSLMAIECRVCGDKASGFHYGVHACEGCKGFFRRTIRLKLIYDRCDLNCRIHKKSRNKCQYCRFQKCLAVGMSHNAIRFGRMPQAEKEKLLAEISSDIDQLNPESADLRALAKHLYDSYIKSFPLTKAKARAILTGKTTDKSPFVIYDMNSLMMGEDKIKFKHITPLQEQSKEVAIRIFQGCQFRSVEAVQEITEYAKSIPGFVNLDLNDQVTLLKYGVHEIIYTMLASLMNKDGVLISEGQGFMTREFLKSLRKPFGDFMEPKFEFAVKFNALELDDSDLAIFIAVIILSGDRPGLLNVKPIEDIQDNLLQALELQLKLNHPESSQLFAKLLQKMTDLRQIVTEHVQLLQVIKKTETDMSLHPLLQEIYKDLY

CNC(=O)CSP(=O)(OC)OC
inactive: [1] | [2] | [3] | [4] | [5]

CN(C1CCCCC1)C1CCCCC1
inactive: [1] | [6] | [7] | [4] | [8] | [9] | [5]

C1CN2CCN1CC2
inactive: [1] | [6] | [4] | [8] | [10] | [11] | [12] | [5]

O=C(N[C@H]1CN2CCC1CC2)c1ccc2c(c1)OCCO2
not listed: [2] | [5] | [7] | [10] | [11] | [19]
inactive: all other assays above

CN(N=O)c1ccc([N+](=O)[O-])cc1
inactive: [1] | [2] | [12] | [5]
active: [4] 31.9 µM | [8] 19.8 µM

CC1(C)COP(Oc2ccccc2)OC1
inactive: [1] | [2] | [3] | [9] | [12] | [19]

CC[N+](CC)(CC)CC
inactive: [1] | [2] | [4] | [8] | [12] | [19]

COc1nn(C(=O)NS(=O)(=O)c2ccccc2OC(F)(F)F)c(=O)n1C
inactive: [1] | [3] | [6] | [4] | [8] | [12]

C[N+](C)(C)Cc1ccccc1
inactive: [1] | [2] | [4] | [8] | [12]

NNCCO
inactive: [1] | [8] | [11] | [12] | [5]

ClCc1ccccc1Cl
inactive: [4] | [10] | [11]
active: [1] 74.7 µM

Fc1cccc(Cl)c1CCl
inactive: [1] | [3] | [8] | [10] | [12] | [19] | [5]
active: [4] 4.39 µM

Oc1cc(Cl)c(Cl)cc1Cl
inactive: [15] | [2] | [8] | [12] | [5]
active: [1] 66.2 µM | [13] 20 µM | [14] 14.7 µM | [16] 27.6 µM | [4] 55.9 µM | [19] 151 µM

C[C@@H]1O[C@@H](O[C@H]2C[C@@H](O)[C@]3(CO)[C@H]4[C@H](O)C[C@]5(C)[C@@H](C6=CC(=O)OC6)CC[C@]5(O)[C@@H]4CC[C@]3(O)C2)[C@H](O)[C@H](O)[C@H]1O
active: [1] 0.62 µM | [2] 71.4 nM | [4] 0.131 µM
inactive: [3] | [6] | [7] | [9] | [10] | [12] | [5]

O=C(NC(=O)c1c(F)cccc1F)Nc1ccc(Cl)cc1
inactive: [1] | [8] | [19]
active: [4] 0.636 µM

CCCCCCCCCCCCOS(=O)(=O)O
inactive: [1] | [8] | [10] | [12]
active: [2] 3.86 µM and 12.1 µM | [19] 33.4 µM

CCCCN(CCCC)C(=S)[S-].CCCCN(CCCC)C(=S)[S-].[Ni+2]
active: [8] 2.73 µM
inactive: [1] | [13] | [14] | [15] | [16] | [17] | [7] | [18] | [4] | [5]

CC1CC(=O)O1 (stereo not given)
inactive: [1] | [3] | [4] | [8]

O=c1[nH]c(=O)n(Cl)c(=O)n1Cl
inactive: [1] | [2] | [4] | [8] | [10] | [12] | [19] | [5]

CN(C)CCN(C)C
inactive: [1] | [2] | [7] | [8] | [10] | [19] | [5]

CCOCn1c(-c2ccc(Cl)cc2)c(C#N)c(Br)c1C(F)(F)F
inactive: [2] | [3] | [7] | [9] | [12] | [19] | [5]
active: [1] 1.92 µM | [4] 4.71 µM | [8] 0.561 µM
